Results filed as inconclusive are left out. Entries that show only a call come without a potency. The source made the active and inactive calls. Calls follow the shape of the full dose curve.
Experiment: qHTS for Inhibitors of Cell Surface uPA Generation: Wild-type Protective Antigen (WT-PrAg) Counterscreen for Cherry-picked Compounds
Settings: cells, WT protective antigen toxicity counterscreen; series mostly up to 115 µM

| SMILES | Potency |
| --- | --- |
| CCN(CC)c1c([N+](=O)[O-])c(=O)sc2ccccc12 | inactive |
| CCc1ccccc1N(CC(=O)N1CCCC1)S(C)(=O)=O | inactive |
| CC(C)N1CCc2c(sc(NC(=O)Cc3ccccc3)c2C(N)=O)C1 | inactive |
| CC(=O)c1ccc(NC(=O)Nc2ccc(Br)cc2C)cc1 | inactive |
| COC(=O)CCSCC(=O)N1N=C(c2ccc(OC)cc2)CC1c1cccc(OC)c1OC (configuration not stated) | inactive |
| N#Cc1ccccc1Sc1ccccc1C(=O)Nc1ccc(Br)cc1 | inactive |
| Cc1cc(C)n(CCCNC(=O)c2ccc(C)o2)n1 | inactive |
| CCC1Nc2ncnc(N3CCCCC3)c2N(Cc2ccc(Cl)cc2)C1=O (configuration not stated) | inactive |
| Cc1[nH]c2ccc(C(=O)OC(C)C(=O)NC3CCCCC3C)cc2c1C (configuration not stated) | inactive |
| Cc1ccc(-n2nc3c(c2NC(=O)c2ccc4c(c2)OCO4)CS(=O)C3)c(C)c1 (configuration not stated) | inactive |
| O=C(CN1CCCC1)Nc1cccc(Cl)c1Cl | inactive |
| CCC(C)Nc1cc(C)nc2ncnn12 (configuration not stated) | inactive |
| CC1CN(C(=O)CCC(=O)NCc2ccccc2)c2ccccc2S1 (configuration not stated) | inactive |
| O=C1[C@H]2[C@@H](c3ccc(F)cc3)N3C(=O)N(c4cccc(F)c4)C(=O)[C@@]3(Cc3ccc(Cl)cc3)[C@H]2C(=O)N1C1CCCCC1 | inactive |
| COCCNS(=O)(=O)c1cc(OC)c(C)cc1C | inactive |
| Cn1nc(C(C)(C)C)c([N+](=O)[O-])c1C(=O)N1CCOCC1 | inactive |
| Cc1nc2ccc(Br)cn2c1C(=O)N/N=C\c1ccccc1Cl | inactive |
| COc1ccc(-n2nc(C(=O)Nc3cc(OC)c(OC)c(OC)c3)c3ccccc3c2=O)c(OC)c1 | inactive |
| Cc1oc2c(Cl)c(Cl)c(O)c(CN(C)C)c2c1C(=O)c1ccc(Cl)cc1 | inactive |

| SMILES | Potency |
| --- | --- |
| COc1ccc(OC)c(NC(=O)C2CC2c2ccccc2)c1 (configuration not stated) | inactive |
| Cc1ccc(C(CC(=O)N2CCCC2)c2ccccc2)c(O)c1 (configuration not stated) | inactive |
| Cc1cc(N2C(=O)C(O)=C(C(=O)c3ccco3)C2c2ccc(Cl)cc2)no1 (configuration not stated) | inactive |
| CCCN1CCN(CC(=O)Nc2nncs2)CC1 | inactive |
| CCOc1cc(/C=C(\C#N)C(=O)NCc2cccnc2)ccc1O | inactive |
| CCOC(=O)Cc1csc(NC(=O)Nc2cccc(OC)c2)n1 | inactive |
| Cc1ccc(-c2cc(C(=O)NCC3CCCO3)no2)cc1 (configuration not stated) | inactive |
| COc1ccc2nc(C)cc(Nc3ccccc3O)c2c1 | inactive |
| CC1Cc2nc(SCC(=O)N3CCCC3)n(C)c(=O)c2S1 (configuration not stated) | inactive |
| CCCCN(CC(=O)Nc1cccc(S(=O)(=O)N2CCCC2)c1)Cc1nc2ccccc2c(=O)[nH]1 | inactive |
| Cc1cccc(Nc2ccc(NCc3ccccc3)nn2)c1 | inactive |
| Cc1cc(C)n(C(=O)c2cccc([N+](=O)[O-])c2)n1 | inactive |
| COc1ccccc1CNC(=O)CCCn1nc(C)c2c(C)n(-c3ccccc3)nc2c1=O | inactive |
| Cn1c(SCC(=O)NCCc2ccccc2)ncc(C(=O)Nc2ccc(F)cc2)c1=O | inactive |
| C=CCn1c(=O)c(C(=O)NCCc2ccc(Cl)cc2)c(O)c2cc(OC)c(OC)cc21 | inactive |
| Cc1ccccc1C(=O)NCC(=O)Nc1ccc(C)c(S(=O)(=O)N2CCCCCC2)c1 | inactive |
| Cc1ccnc(NC(=O)CCNS(=O)(=O)c2ccc(C)c(C)c2)c1 | inactive |
| CCOC(=O)C1=CC[C@@H](c2cc3ccc(OC)cc3n2C)N(S(=O)(=O)c2ccc(C)cc2)[C@H]1C(=O)OCC | inactive |

— PubChem BioAssay AID720518 (National Center for Advancing Translational Sciences (NCATS), 2013)
